Assay [1] is described as follows: resazurin metabolic signal in HepG2 cells – cell-based, resazurin fluorescence, 24 h, PK04 Diversity Set, profiling panel (AID 1172). Also: test concentration not given here. The conditions noted are these: HepG2 viability, higher = more signal.
Assay [2] in a line: budding yeast growth changes without added modifier – OD600, strain BY4716, 24 h, basal condition, primary screen (AID 1173). The conditions noted are these: S. cerevisiae BY4716 growth, OD600, 24 h; higher = more signal, called active from +8 up or from −8 down.
Assay [3] in a line: viability profiling in MM1S myeloma cells – cell-based, resazurin fluorescence, basal, 24 h, PK04 Diversity Set, profiling panel (AID 1174). Also: test concentration not given here. The conditions noted are these: higher = more signal, called active from +8 up or from −8 down. On the technique in general: Resazurin is reduced to fluorescent resorufin, in cell work by metabolically active cells.
For assay [4], the target named is Dihydroorotate dehydrogenase (quinone), mitochondrial (Plasmodium falciparum (isolate 3D7)) (UniProt Q08210). In words: inhibition of P. falciparum DHODH – biochemical, C-terminal His tag, absorbance 600 nm, primary screen (AID 1175).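 Also: recombinant parasite enzyme with a five histidine tag at its C terminus; test concentration not given here.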 The conditions noted are these: PfDHODH enzyme, DCIP absorbance 600 nm; higher = more signal, called active from +8 up or from −8 down.
Chain of Dihydroorotate dehydrogenase (quinone), mitochondrial (Plasmodium falciparum (isolate 3D7)) (Q08210 whole entry, looked up): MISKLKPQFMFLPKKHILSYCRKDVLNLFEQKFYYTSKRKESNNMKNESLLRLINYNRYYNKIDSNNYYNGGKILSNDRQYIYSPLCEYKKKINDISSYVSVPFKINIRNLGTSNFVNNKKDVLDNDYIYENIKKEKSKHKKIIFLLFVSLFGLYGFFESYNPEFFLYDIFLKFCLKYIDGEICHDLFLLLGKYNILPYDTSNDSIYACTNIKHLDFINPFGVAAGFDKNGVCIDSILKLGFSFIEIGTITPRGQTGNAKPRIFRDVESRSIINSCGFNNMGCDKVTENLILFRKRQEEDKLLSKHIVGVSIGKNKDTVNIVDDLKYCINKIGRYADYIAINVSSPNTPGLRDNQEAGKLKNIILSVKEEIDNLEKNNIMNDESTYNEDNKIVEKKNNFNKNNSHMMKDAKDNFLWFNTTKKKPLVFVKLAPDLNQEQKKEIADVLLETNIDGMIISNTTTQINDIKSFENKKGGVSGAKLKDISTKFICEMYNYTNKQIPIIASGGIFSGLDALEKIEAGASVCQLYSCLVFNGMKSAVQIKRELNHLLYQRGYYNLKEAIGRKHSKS

A short description of assay [5]: inhibition of PAO1 biofilm formation – strain PAO1, LB-PBS medium, absorbance 600 nm, primary screen (AID 1176). Also: test concentration not given here. The conditions noted are these: P. aeruginosa PAO1 growth/biofilm, A600, 12 h; higher = more signal.
A short description of assay [6]: growth modulation of vineyard yeast isolate – strain RM11-1a, OD600, basal, 24 h, primary screen (AID 1177).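 Also: cultures grown under basal conditions with no added stressor; test concentration not given here.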 The conditions noted are these: S. cerevisiae RM11-1a growth, OD600, 24 h; higher = more signal, called active from +8 up or from −8 down.
A short description of assay [7]: growth of efflux-deficient E. coli DRC39 – strain DRC39, OD650, 24 h, E. coli filamentation inducers, primary screen (AID 1178).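 Also: growth measured as culture turbidity by optical density at 650 nm; test concentration not given here.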 The conditions noted are these: E. coli DRC39 acrAB, higher = more signal, called active from +8 up or from −8 down.
Assay [8] is described as follows: growth of efflux-deficient E. coli DRC39 – strain DRC39, OD650, 48 h, E. coli filamentation inducers, primary screen (AID 1179).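 Also: screen aims at cell division blockers that make cells filament.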 The conditions noted are these: E. coli DRC39 delta-acrAB growth, higher = more signal, called active from +8 up or from −8 down.
Assay [9] can be described thus: viability profiling in RPMI8226 myeloma cells – cell-based, resazurin fluorescence, basal, 24 h, PK04 Diversity Set, profiling panel (AID 1180).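 Also: RPMI8826 multiple myeloma cell line at 5000 cells per well; test concentration not given here.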 The conditions noted are these: higher = more signal.
In assay [10] the target is E3 ubiquitin-protein ligase XIAP (Homo sapiens) (UniProt P98170). As to the kind of experiment: small molecules binding XIAP protein – biophysical, small-molecule microarray, fluorescence 635 nm, primary screen (AID 1181).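 Also: score merges 667 nm emission and signal to noise over triplicate slides.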 The conditions noted are these: higher = more signal.
Chain of E3 ubiquitin-protein ligase XIAP (Homo sapiens) (P98170 whole entry, looked up): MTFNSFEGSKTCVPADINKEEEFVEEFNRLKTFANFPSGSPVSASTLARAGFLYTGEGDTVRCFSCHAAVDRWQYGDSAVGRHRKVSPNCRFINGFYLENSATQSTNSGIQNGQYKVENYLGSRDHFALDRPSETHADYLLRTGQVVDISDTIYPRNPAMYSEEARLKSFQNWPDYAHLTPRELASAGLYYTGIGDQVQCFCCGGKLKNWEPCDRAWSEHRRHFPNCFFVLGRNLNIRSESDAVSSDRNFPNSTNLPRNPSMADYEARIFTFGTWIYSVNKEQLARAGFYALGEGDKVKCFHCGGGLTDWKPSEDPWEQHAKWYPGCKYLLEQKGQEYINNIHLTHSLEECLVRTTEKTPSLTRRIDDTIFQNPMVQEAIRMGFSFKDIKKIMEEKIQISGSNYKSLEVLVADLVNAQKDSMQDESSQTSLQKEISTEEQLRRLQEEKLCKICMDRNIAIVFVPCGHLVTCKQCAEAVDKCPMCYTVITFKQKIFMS

Calls of active or inactive are those of the source. Unless noted, no rule for the calls is given here.

As for `CC1CC/C=C\[C@H]2OC34C=CCN(CCN5CCOCC5)C(=O)[C@H]3N(C(CO)C(C)C)C(=O)[C@@H]4C2C(=O)O1` (stereo not given in full), the z-score was -0.137 in [1]; 0.183 (inactive) in [2]; -0.885 (inactive) in assay [3]; -0.869 (inactive) in [5]; -0.459 (inactive) in assay [6]; 0.332 (inactive) in [7]. The z-score in assay [8] was 0.365 (inactive); in assay [9] it was -0.465. The values for the composite z-score in assay [4] and in assay [10] were -3.11 (inactive) and -0.0172, respectively.

Turning to `COCCOC(=O)N1C(=O)[C@@]2(c3cc(C#CC4(O)CCCCCC4)ccc31)[C@H](C(N)=O)[C@H]1C(=O)O[C@H](c3ccccc3)[C@H](c3ccccc3)N1[C@@H]2c1ccc(OCCO)cc1`, the z-score in [1] was -0.905; in assay [2], 0.842 (inactive); in assay [3] it was -3.72 (inactive); in assay [5], 2.53 (inactive); in assay [6], 2.58 (inactive); in assay [7] it was 0.141 (inactive). The z-score is 0.282 (inactive) in assay [8] and -3.3 in assay [9]. For the same compound, the values for the composite z-score in assay [4] and in assay [10] were 0.42 (inactive) and 0.128, respectively.

`[N-]=[N+]=Nc1ccccc1C[C@]1(C(N)=O)COC(c2ccc(OCCCO)cc2)=N1`: the z-score in assay [1] is 0.978; in [2] it was -0.0745 (inactive); in assay [3] it was 0.157 (inactive); in [5], 0.398 (inactive); in [6], -0.762 (inactive); in assay [7] it was 0.578 (inactive). For the same compound, the z-score was -0.364 (inactive) in assay [8] and 0.177 in assay [9]. Also, the figures for the composite z-score in assay [4] and in assay [10] were -0.265 (inactive) and 0.396, respectively.

Consider `CC1(C)OB(/C=C\CC(OC(=O)c2ccncc2)c2ccccc2)OC1(C)C` (stereo not given), for which the z-score in [1] is -0.159; in [2] it was -1.17 (inactive); in assay [3], 0.217 (inactive); in [5] it was -0.159 (inactive); in assay [6], -0.786 (inactive); in assay [7], 0.0147 (inactive). Besides, the values for the z-score in [8] and in [9] were -0.465 (inactive) and 0.143, respectively. In addition, the composite z-score is -0.413 (inactive) in assay [4] and 0.0487 in [10].

For the compound `CCCCC(=C=CC[C@@H](O)c1ccc(OCCO)cc1)CCO`, the z-score in assay [1] is 1.02; in assay [2], -4.12 (inactive); in [3], 1.54 (inactive); in assay [5] it was -0.0585 (inactive); in assay [6], 0.271 (inactive); in assay [7], 1.34 (inactive). The z-score was 0.672 (inactive) in assay [8] and 1.3 in [9]. The results for the composite z-score in [4] and in assay [10] were -2.3 (inactive) and 0.794, respectively.

Consider `CCc1cccc(NC(=O)O[C@H]2[C@H](OC(=O)Nc3ccccc3-c3ccccc3)[C@H](OC(=O)Nc3ccccc3-c3ccccc3)[C@@H](OC)O[C@@H]2CO)c1`, for which the z-score is 0.235 in assay [1]; 0.371 (inactive) in assay [2]; -0.444 (inactive) in assay [3]; 0.537 (inactive) in assay [5]; 2.19 (inactive) in assay [6]; -1.34 (inactive) in [7]. Also, the z-score in assay [8] is -1.66 (inactive); in assay [9], -0.254. Further, the composite z-score in [4] is -0.371 (inactive); in assay [10], 0.146.

Consider `COC(=O)[C@@]1(Cc2ccc(F)cc2)[C@@H]2C(=CC(=O)[C@H]2CC(=O)C(=O)N2CCCC2)CN1C(=O)c1ccccc1`, for which the z-score was -1.96 in assay [1]; 0.336 (inactive) in assay [2]; -2.67 (inactive) in [3]; 2.55 (inactive) in [5]; 0.381 (inactive) in assay [6]; 0.132 (inactive) in assay [7]. The z-score in assay [8] was -0.363 (inactive); in [9] it was -5.25. The figures for the composite z-score in [4] and in [10] were -3.95 (inactive) and -0.0391, respectively.

Regarding `C=CCNC(=O)[C@@H]1[C@H]2C(=O)O[C@H](c3ccccc3)[C@H](c3ccccc3)N2[C@H](c2ccc(O)cc2)[C@@]12C(=O)Nc1ccc(C#CC3=CCCCC3)cc12`, the z-score in assay [1] is -0.496; in assay [2], 0.233 (inactive); in [3] it was -3.25 (inactive); in assay [5], 1.66 (inactive); in assay [6], 1.28 (inactive); in assay [7], -0.33 (inactive). The z-score in assay [8] is 0.254 (inactive); in assay [9], -6.25. The composite z-score in assay [4] is -0.691 (inactive); in assay [10] it was 0.28.

As for `C[C@]1(C(=O)NCC(F)(F)F)c2ccccc2C(=O)N(Cc2cc(C(F)(F)F)cc(C(F)(F)F)c2)[C@H]1c1ccc(CO)cc1`, the z-score in assay [1] was 0.373; in assay [2], -0.234 (inactive); in assay [3], 1.2 (inactive); in [5] it was 0.5 (inactive); in assay [6], 0.507 (inactive); in assay [7], 0.712 (inactive). In addition, the z-score in assay [8] was 0.827 (inactive); in assay [9] it was 1.13. The composite z-score was -0.954 (inactive) in [4] and -0.0099 in assay [10].

As for `CS(=O)(=O)CCOC(=O)C1=CC(CCCO)=CC(C2CC2)N(Cc2sc3ccccc3c2Cl)C=C1C(=O)OCCS(C)(=O)=O` (stereo not given), the z-score is -0.0631 in assay [1]; -6.21 (inactive) in [2]; -0.548 (inactive) in assay [3]; 0.0478 (inactive) in assay [5]; 0.155 (inactive) in assay [6]; 0.564 (inactive) in assay [7]. For the same compound, the z-score in [8] was 0.156 (inactive); in [9], -0.541. Further, the composite z-score is -0.559 (inactive) in assay [4] and 0.431 in assay [10].

For `C=CCNC(=O)[C@H]1[C@@H]2C(=O)O[C@@H](c3ccccc3)[C@@H](c3ccccc3)N2[C@@H](c2ccc(O)cc2)[C@]12C(=O)Nc1ccc(C#CCC(C(=O)OC)C(=O)OC)cc12`, the z-score in assay [1] is -0.111; in assay [2] it was 0.24 (inactive); in assay [3] it was 0.0789 (inactive); in assay [5], 0.293 (inactive); in assay [6] it was 0.249 (inactive); in [7], -0.254 (inactive). Also, the z-score in assay [8] is -0.0535 (inactive); in [9], -3.01. Also, the results for the composite z-score in assay [4] and in assay [10] were -7.4 (inactive) and 0.256, respectively.

Turning to `COc1c(C)cc(-c2cc3c(c(CCc4ccccc4)n2)[Si](C(C)C)(C(C)C)O[C@H]3c2ccccc2)cc1C`, the z-score was -0.0275 in assay [1]; 0.597 (inactive) in assay [2]; 0.135 (inactive) in assay [3]; 0.608 (inactive) in assay [5]; 1.42 (inactive) in [6]; -0.754 (inactive) in assay [7]. Besides, the z-score in [8] is -0.744 (inactive); in [9], -3.7. The composite z-score in [4] was 0.0798 (inactive); in [10], -0.195.

For `CC(C)C[C@H]1NC(=O)CNC(=O)[C@@]23C(=O)N[C@@H](Cc4ccccc4)C2[C@H](C)[C@@]2(C)O[C@H]2C3/C=C/C/C=C\CNC1=O` (stereo not given in full), the z-score is -0.657 in [1]; -0.572 (inactive) in assay [2]; 0.105 (inactive) in assay [3]; 1.11 (inactive) in assay [5]; 0.0636 (inactive) in [6]; -0.288 (inactive) in assay [7]. Further, the z-score is -0.141 (inactive) in [8] and 0.293 in [9]. In addition, the composite z-score is -0.341 (inactive) in assay [4] and -0.122 in assay [10].

The values above are taken from PubChem BioAssay.
